Compounds with a hit are over-represented: about 2.6% of the library has one in this group of screens.
GLP1R ag: activates the human GLP-1 receptor; HEK293 GLP-1R CRE-luciferase, luminescence, 4-6 h; cells express a hypersensitive GLP-1R form; Potency, µM (series often up to 45.6 µM), actives largely listed as activators; actives 0.007% (n = 380,000)
Target sequence (P43220 whole entry, looked up): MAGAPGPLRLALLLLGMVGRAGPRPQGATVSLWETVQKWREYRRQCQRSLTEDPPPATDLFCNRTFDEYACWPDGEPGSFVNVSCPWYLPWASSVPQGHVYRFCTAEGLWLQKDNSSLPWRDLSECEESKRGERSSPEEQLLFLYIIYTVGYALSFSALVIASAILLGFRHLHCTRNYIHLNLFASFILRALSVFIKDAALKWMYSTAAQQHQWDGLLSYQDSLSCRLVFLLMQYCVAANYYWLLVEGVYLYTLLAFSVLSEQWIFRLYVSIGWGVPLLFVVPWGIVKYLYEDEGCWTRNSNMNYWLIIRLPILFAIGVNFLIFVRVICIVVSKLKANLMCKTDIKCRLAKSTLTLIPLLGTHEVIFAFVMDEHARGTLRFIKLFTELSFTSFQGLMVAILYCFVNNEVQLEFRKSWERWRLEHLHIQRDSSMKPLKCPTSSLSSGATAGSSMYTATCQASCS
GLP1R inv ag: acts as inverse agonist at human GLP-1 receptor; actives 1.6% (n = 410,000); AID 624417; HEK293 GLP-1R CRE-luciferase, luminescence, 24 h; GLP-1R form is constitutively active; P43220; Potency, µM (titrated, usually from 38.3 µM), actives largely listed as inhibitors; note: nearly all actives have a fitted effect of over 55% in size
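Cells are plated, allowed 12 hours at 37 deg C, then treated with compounds for 24 hr before luciferase detection reagent is added and luminescence is read after 12 min at room temperature. The HEK293 line carries constitutively active GLP-1R with a cAMP-responsive reporter.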
BRCA1 expr act: BRCA1 expression activation; MCF7-BRCA1-FFLuc reporter, luminescence, 48 h; response scale: scaled: vehicle 0%, 10 µM genistein 100%; Potency, µM (series often up to 46.1 µM), actives largely listed as activators; actives 1.1% (n = 380,000); note: nearly all actives have a fitted effect of over 80% in size
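Reporter cells (MCF7, BRCA1 promoter-firefly luciferase) received library compounds across a concentration series for 48 h. End-point luminescence was measured and concentration-effect curves derived after normalization.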
HEK293 tox: cytotoxicity in counter-screen for GLP-1R inverse agonists; HEK293 cAMP-luciferase reporter cells, luminescence, 24 h; Potency, µM (series often up to 38.3 µM), most hits filed as inhibitors; actives 0.13% (n = 410,000);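 note: loss of luciferase light is scored as toxicity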
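Cells in DMEM/10% Nu serum/1% pen-strep, 1536-well format. Pre-incubated 12 h, dosed with 23 nL compound, incubated a further 24 h. Luciferase detection, 12 min at room temp, luminescence.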
Hits are given with their value. Calls come from the whole dose curve; as a rule, active = well fitted curve in the direction sought with a large enough effect; inconclusive = small, poorly fitted or top-dose-only effect, or another doubt; inactive = no such curve, though single readings can be large; an effect the other way counts as inactive or inconclusive.

How did COc1ccccc1-c1sc2ccccc2c1-c1ccc2c(c1)OCO2 do in these assays?
GLP1R ag: inactive; GLP1R inv ag: 10µM; BRCA1 expr act: inactive; HEK293 tox: inactive

Results for COc1cc(CNC2CCCCCCC2)cc(Br)c1OCC#N ?
GLP1R ag: inactive; GLP1R inv ag: inconclusive; BRCA1 expr act: inactive; HEK293 tox: inconclusive

How did Nc1nc(=S)c2snnc2[nH]1 do in these assays?
BRCA1 expr act: inactive

Results for O=C1C(=O)N(C2CCN(C(=O)c3cccc(Cl)c3)CC2)CCN1Cc1ccc(F)cc1 ?
GLP1R inv ag: inactive; HEK293 tox: inactive

How did CC(C)(C)NCC(O)CON=C1c2ccccc2-c2ccccc21 (stereo not drawn) do in these assays?
GLP1R ag: inactive; GLP1R inv ag: 4µM; BRCA1 expr act: inactive; HEK293 tox: inconclusive

What do the screens show for `O=C(O)c1cc(N/N=C/c2c[nH]c3ccccc23)ccc1Cl`?
GLP1R ag: inactive; GLP1R inv ag: inactive; BRCA1 expr act: 3.2µM; HEK293 tox: inactive

Results for Cc1cc(Nc2ccc3c(c2)OCCO3)c2cccc(C)c2n1 ?
GLP1R ag: inactive; GLP1R inv ag: inconclusive; BRCA1 expr act: inactive; HEK293 tox: 8.9µM

Results for COc1ccc2ccccc2c1CNCc1ccc(C)cc1 ?
GLP1R ag: inactive; GLP1R inv ag: 10µM; BRCA1 expr act: inactive; HEK293 tox: inactive

How did O=C(Nc1ccccc1F)c1ccc2ncsc2c1 do in these assays?
GLP1R ag: inactive; GLP1R inv ag: inactive; BRCA1 expr act: inconclusive; HEK293 tox: inactive

How did CCC[C@H]1CN(c2ccc(Br)cc2)C(=O)[C@@H]1CC(=O)Nc1ccccc1 do in these assays?
GLP1R ag: inactive; GLP1R inv ag: 11.2µM; BRCA1 expr act: inactive; HEK293 tox: inactive

How did Cc1c(C)n(CCCN(C)C)c2ncnc(NC3CCCCC3)c12 do in these assays?
GLP1R ag: inactive; GLP1R inv ag: 3.98µM; BRCA1 expr act: inactive; HEK293 tox: inactive

How did C/C(=N\NC(=O)c1ccccc1N)c1ccc(NC(=O)Cc2ccccc2)cc1 do in these assays?
GLP1R ag: inactive; GLP1R inv ag: inactive; BRCA1 expr act: inactive; HEK293 tox: inactive

How did Cc1ccc(-n2nc3c(N4CCC(C(=O)NC(C)c5ccccc5)CC4)nnc(C)c3c2C)cc1 (stereo not drawn) do in these assays?
GLP1R inv ag: inconclusive; HEK293 tox: inactive

What do the screens show for `CN(C)c1ccc(CNC(=O)CCNS(=O)(=O)c2cc(Br)cnc2N)cc1`?
GLP1R ag: inactive; GLP1R inv ag: 4.5µM; BRCA1 expr act: inactive; HEK293 tox: inactive

How did CCCOC(=O)c1ccc(Oc2c(-c3ccc(OC)cc3O)n[nH]c2C)cc1 do in these assays?
GLP1R ag: inactive; GLP1R inv ag: 8.91µM; BRCA1 expr act: inactive; HEK293 tox: inconclusive

How did CC(C)(C)NCC(O)(c1ccc(Cl)cc1)c1ccc(Cl)cc1 do in these assays?
GLP1R ag: inactive; GLP1R inv ag: 4.47µM; BRCA1 expr act: inactive; HEK293 tox: inconclusive

What do the screens show for `CC(C)c1ccccc1NC(=O)c1cccc(NC(=O)c2ccccc2)c1`?
GLP1R ag: inactive; GLP1R inv ag: 10µM; BRCA1 expr act: inactive; HEK293 tox: inactive

What do the screens show for `CN(C(=O)c1cc(-c2ccc3c(c2)OCO3)on1)c1ccccc1`?
GLP1R ag: inactive; GLP1R inv ag: inactive; BRCA1 expr act: 2.82µM; HEK293 tox: inconclusive

What do the screens show for `CCCCCCCOC(=O)C[N+](C)(C)CCOC1CC2CCC1(C)C2(C)C` (stereo not drawn)?
GLP1R ag: inactive; GLP1R inv ag: inconclusive; BRCA1 expr act: inactive; HEK293 tox: 11.2µM

What do the screens show for `CN1CCN(c2ccc(CNC(=O)C3Cc4c(-c5ccc(Cl)cc5)ccnc4O3)cc2)CC1` (stereo not drawn)?
GLP1R ag: inactive; GLP1R inv ag: inconclusive; BRCA1 expr act: inactive; HEK293 tox: inactive

What do the screens show for `Cc1cc(C)n2nc(SCC(=O)Nc3cc(Cl)ccc3C)nc2n1`?
GLP1R ag: inactive; GLP1R inv ag: inactive; BRCA1 expr act: inactive; HEK293 tox: inactive

What do the screens show for `O=C(NOCc1ccccc1)c1ccccc1`?
GLP1R ag: inactive; GLP1R inv ag: inconclusive; BRCA1 expr act: 1.3µM; HEK293 tox: inactive

Results for CCCn1cnc2cc(NCc3ccccn3)ccc21 ?
GLP1R ag: inactive; GLP1R inv ag: inactive; BRCA1 expr act: 3.98µM; HEK293 tox: inactive

Results for CCN(CC)c1ccc2cc(-c3nnc(-c4ccccc4)o3)c(=O)oc2c1 ?
GLP1R ag: inactive; GLP1R inv ag: inactive; BRCA1 expr act: 1.4µM; HEK293 tox: inactive

How did CN(C)c1ccc(/C=C/c2ccnc3ccccc23)c(F)c1 do in these assays?
BRCA1 expr act: inactive

Results for CCC1C(=O)C(C)(C)C(=O)OC1c1ccc([N+](=O)[O-])cc1 (stereo not drawn) ?
GLP1R ag: inactive; GLP1R inv ag: inactive; BRCA1 expr act: inactive; HEK293 tox: inactive

How did CC(C)(C)NCC(=O)N/N=C/c1ccc(OCc2ccccc2)cc1 do in these assays?
GLP1R ag: inactive; GLP1R inv ag: inconclusive; BRCA1 expr act: 10µM; HEK293 tox: inactive

What do the screens show for `O=C(CNc1ccc2c(c1)OCO2)N/N=C\c1cn(Cc2ccccc2)c2ccccc12`?
GLP1R ag: inactive; GLP1R inv ag: 2.8µM; BRCA1 expr act: inactive; HEK293 tox: inactive

What do the screens show for `Cc1cc(C)cc(NS(=O)(=O)c2c(C)nc3scc(C)n3c2=O)c1`?
GLP1R inv ag: inactive; HEK293 tox: inactive

How did N#Cc1c(SCC(=O)O)nc(N2CCCCC2)c2c1CCCC2 do in these assays?
GLP1R ag: inactive; GLP1R inv ag: inactive; BRCA1 expr act: inactive; HEK293 tox: inactive

What do the screens show for `Cc1cc(C)cc(Nc2cc(C(=O)NCCCN(Cc3ccccc3)C(C)C)c3ccccc3n2)c1`?
GLP1R inv ag: 5.6µM; HEK293 tox: inconclusive

How did CC1CN(C(=O)N2CCC(C(=O)NCCCc3ccccc3)CC2)c2cc(Cl)ccc2O1 (stereo not drawn) do in these assays?
GLP1R inv ag: inconclusive; HEK293 tox: inactive

Results for CC(c1ccccc1)c1nnc(NC(=O)c2ccc3c(c2)OCO3)s1 (stereo not drawn) ?
GLP1R ag: inactive; GLP1R inv ag: inactive; BRCA1 expr act: inactive; HEK293 tox: inactive

How did Cc1ccc(NC(=O)CC2Nc3ccccc3NC2=O)cc1Cl (stereo not drawn) do in these assays?
GLP1R ag: inactive; GLP1R inv ag: 10µM; BRCA1 expr act: inactive; HEK293 tox: inactive

How did Cc1ccc(-c2nn(-c3ccccc3)cc2C(=O)Nc2ccc(C(=O)O)cc2)cc1 do in these assays?
GLP1R ag: inactive; GLP1R inv ag: inactive; BRCA1 expr act: 10µM; HEK293 tox: inactive

How did Cc1ccc(OCCn2c(C3CC(=O)N(Cc4ccc(F)cc4)C3)nc3ccccc32)c(C)c1 (stereo not drawn) do in these assays?
GLP1R inv ag: inconclusive; BRCA1 expr act: inactive; HEK293 tox: inconclusive

What do the screens show for `O=C(NCc1ccccc1)C(=O)Nc1c2c(nn1-c1ccccc1)CSC2`?
GLP1R inv ag: inconclusive; HEK293 tox: inactive
